Pf Dd2 inh = qHTS Primary assay for Inhibitors of Plasmodium falciparum Dd2 growth in vitro; Potency, µM (series often up to 28.9 µM), most hits filed as inhibitors; hit rate 4.3% among 120,000; P. falciparum Dd2 growth, SYBR Green, 72 h; AID 1347417, 2020; active = well fitted inhibition curve with a large enough effect; also: nearly all actives have a fitted effect of over 65% in size
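Readout: SYBR Green fluorescence, 485 nm excitation, 535 nm emission, after ~16 h lysis at 37C. Before that, Dd2-infected red cells (2.5% hematocrit) grew 72 h with compound, 29 uM top final concentration.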
Of the large screens only hits and unclear results are named; the others gave an inactive call. This is one part of a sample in which hits are shown more often than they occur.

Cc1cccc(C2CCCN(C(=O)c3cn(CCc4ccccc4)nn3)C2)c1 (stereo unspecified)	none
O=C(NCc1ccncc1)c1ccc2c(c1)OCCN(c1cccc(OC(F)(F)F)c1)C2	none
COCC(=O)NC1CCC12CCN(C(=O)c1ocnc1C)CC2 (stereo unspecified)	none
Cc1ccc(-n2nc3c(N4CCC(C(=O)NCCc5ccccc5C)CC4)nnc(C)c3c2C)cc1	Pf Dd2 inh 8.9µM
CC(CCc1ccccc1)NC(=O)CN1C(=O)C(c2ccccc2)=NC1(C)C (stereo unspecified)	none
CCc1ccc2oc(C(=O)NCC(c3ccc(Cl)cc3)N3CCOCC3)c(C)c2c1 (stereo unspecified)	Pf Dd2 inh 11.2µM
CC(C)N(C(=O)c1ccccc1-c1ccc(CS(C)(=O)=O)cn1)C(C)C	none
COc1cccc(-n2c(SCC(=O)c3ccc(Cl)cc3)nc3c([nH]c4ccccc43)c2=O)c1	none
COc1ccc(CNC(=O)[C@@H]2Cc3nc[nH]c3CN2Cc2ccc(Cl)cc2)cc1	Pf Dd2 inh 12.6µM
O=C(Cn1ccn2nc(-c3ccccc3)c(CO)c2c1=O)NCc1ccccc1Cl	none
O=C(NC[C@H]1O[C@H](Cc2cc(COc3ccccc3)on2)CC[C@@H]1O)c1ccc2c(c1)OCO2	none
COc1ccc(Cl)cc1C(=O)NCc1nnc2c(-c3nc(C(C)C)no3)cccn12	Pf Dd2 inh 1.8µM
Cc1cc(C)cc(NC(=O)c2cnn(-c3ccc(C)c(C)c3)c2C2CCNCC2)c1	Pf Dd2 inh 3.98µM
CCc1nc2c(=O)n(CC(=O)N3CCN(c4cc(C)ccc4C)CC3)nc(C)c2s1	none
c1cnc2c(c1)nc1n2[C@@H](CNC2CCCCC2)COC1	Pf Dd2 inh 14µM
O=C1NC(=NC2CCCCC2)C2(CCCN(Cc3cccnc3)C2)N1c1cccnc1 (stereo unspecified)	none
O=C(C1CCCN(c2cnn(Cc3ccccc3)c(=O)c2)C1)N1CCCC1 (stereo unspecified)	none
C=CCOc1cccc(-c2nc(C(=O)N(C)CC)cs2)c1	none
COc1cc(NC(=O)c2cc3n(n2)CC(c2ccc(Br)cc2)OC3)cc(OC)c1OC (stereo unspecified)	none
CN1[C@@H](CCC(=O)NCc2cccs2)CNC(=O)[C@H]2NCC[C@H]21	none
Cc1ccc(-n2ncc(C(=O)N3CCN(c4ccccn4)CC3)c2C2CCN(C(=O)OC(C)(C)C)CC2)cc1C	none
CC[C@H]1CN(S(=O)(=O)c2ccc(OC)cc2)CC[C@H]1CC(=O)NCCN1CCOCC1	none
CCOC(=O)c1cc(-c2ccccc2)n(CCC(=O)Nc2ccc(Cl)c(C(F)(F)F)c2)c1C	Pf Dd2 inh 2.8µM
COc1ccc(C2Cn3nnc(-c4nc(-c5ccncc5)no4)c3CO2)cc1 (stereo unspecified)	none
CCCN1C(=O)Cc2ccccc2C1C(=O)O (stereo unspecified)	none
C[C@@H]1CN(Cc2nc(C(N)=O)no2)CC[C@@]1(O)C1CCOCC1	none
COC1CN(c2cccc(F)c2)C12CCN(C(=O)CC1CCCC1)CC2 (stereo unspecified)	none
Cc1ccc(-c2noc([C@@H]3C[C@@H](O)CN3Cc3ccc(C(=O)O)cc3)n2)cc1F	none
Cc1cnc(CCNC(=O)NC(C)C)n1C1CC1	none
CCN1c2cc(C(=O)Nc3ccc(OC)cc3)ccc2C(=O)N2CCCC21 (stereo unspecified)	none
NC(=O)Cc1c[nH]c2ncc(-c3cccc(F)c3)cc12	none
CCOCCCNC(=O)N1CCC(OC2CCN(Cc3ccccc3)CC2)CC1	none
c1ccc(-c2nnc3ccc(NC4CC4)nn23)nc1	none
COc1ccccc1CCC(=O)N1CCC2(CC1)NC(=O)N(c1cccc(F)c1)N2	none
COc1cccc(O)c1C(=O)NC1CC(c2nnc(Cn3cccn3)n2C)C1 (stereo unspecified)	none
COc1ccc(O)cc1CN1CCC2(CCNCC2)C1	none
COC(=O)c1scc(-c2ccc(C)cc2)c1S(=O)(=O)Nc1cccc(Cl)c1C	none
CN(C)C(=O)c1ccc(OC2CCN(C(=O)C3CC3)CC2)nc1	none
O=C(NCc1ccc(F)cc1)c1nc(-c2ccc(Cl)nc2)c2cnccn12	Pf Dd2 inh 7.94µM
O=C1COc2ccc(OCC3CC3)nc2CN1Cc1ccccc1	none
COC(=O)c1ccc(Cn2cnc3nc4c(cc3c2=O)CCCC4)cc1	none
COc1cc(-c2n[nH]c(=O)n2CCC(=O)O)ccc1O	none
Cc1noc(C)c1S(=O)(=O)N1CCC2(CC1)C(=O)N(C)c1ccccc12	Pf Dd2 inh 3.5µM
Oc1cccc(Nc2nc(-c3ccccc3)nc3ccccc23)c1	none
COc1cccc(-c2nc(SCC(=O)Nc3ccc4c(c3)OCCO4)c(-c3ccccc3)[nH]2)c1	none
Cc1ccc(CN2C[C@@H]3C(=O)N(Cc4ccc5c(c4)OCO5)C(=O)[C@@H]3C2)c(C)c1	none
COCCN1C(=O)[C@@H]2C[C@@H](CN2Cc2ccc3ccccc3n2)Oc2ccccc21	none
O=C(c1csc(N2CCN(c3ccccc3)CC2)n1)N1CCN(C2CCCCC2)CC1	none
CCn1ccc(C(=O)N2CCCC(c3noc(COc4ccccc4F)n3)C2)n1 (stereo unspecified)	none
O=C(C1CC1)N1CCN2C(=O)N(Cc3ccc(F)cc3)C[C@H]2C1	none
COc1cc(OC)c(NC(=O)N2CCc3cc(OC)c(OC)cc3C2CC(=O)O)cc1Cl (stereo unspecified)	none
O=C(NC1CCCC1)c1ccc2c(c1)N(Cc1c(F)cccc1Cl)C(=O)c1ccccc1S2	none
CC(C)=CCn1c(-c2ccccc2Cl)cn2cc(C(=O)NCC(C)O)nc2c1=O (stereo unspecified)	Pf Dd2 inh 10µM
CN(Cc1ccccc1)C1CCOC2(CCN(C(=O)NC3CCCC3)CC2)C1 (stereo unspecified)	Pf Dd2 inh 6.3µM
COc1ccc(C2C=C(c3ccccc3)Nc3nc(NS(=O)(=O)c4ccc(Cl)cc4)nn32)cc1 (stereo unspecified)	none
CSc1ccc(Cn2nnc(C(=O)Nc3ccc(C)cc3Cl)c2N)cc1	none
O=C(NCc1ccccc1Cl)C1CCN(C(=O)c2ncn3c2COC(c2ccccc2)C3)CC1 (stereo unspecified)	none
Cc1ccc(NC(=O)Cn2c(C)cc3nc4n(c(=O)c32)CCCC4)cc1Cl	none
CCc1ccccc1NC(=O)c1cc(-c2ccc(Cl)s2)nc2ccccc12	none
Cc1nn(-c2ccc(F)cc2)c(C)c1[C@@H]1C=C[C@@H](NC(=O)c2ccco2)C1	Pf Dd2 inh 6.31µM
CN1CCC(N[C@H]2C[C@@H](Cc3cc(C(C)(C)C)on3)C2(C)C)CC1	Pf Dd2 inh 5µM
Cc1ccc(S(=O)(=O)c2nc(-c3ccccc3)oc2N2CCN(c3ccccc3)CC2)cc1	none
N#Cc1cccnc1N1CCC(NC(=O)c2ccc3cccc(F)c3n2)CC1	none
CCOc1ccccc1CN1CCCC(c2nc(-c3cccnc3)no2)CCNC(=O)CC1 (stereo unspecified)	Pf Dd2 inh 4µM
COCCN1Cc2nc(-c3cnn(Cc4ccccc4)c3)ccc2OCC1=O	none

Compound activity deposited in PubChem BioAssay by National Center for Advancing Translational Sciences (NCATS).
